Data from PubChem BioAssay AID489018 (Southern Research Specialized Biocontainment Screening …, 2010).
Screen size: about 2,300 compounds; about 350 (15%) were called active. Only a sample is shown. Measured potencies and affinities stand elsewhere. Unmarked numbers belong to inactive results. The rule behind the calls is not given here.

Assay: HepG2 cell cytotoxicity, dose response, cytotoxicity control for non-replicating M. tuberculosis project (AID 489018);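 note: HepG2 human liver cells; 100% = vehicle-treated cells and 0% = background signal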
Settings: series mostly up to 20 µM; viability: at the top concentration

SMILES	viability
Cc1ccc2[nH]c3c(c2c1)CCCC3NCCO (stereo not drawn)	101%
Cc1ccc2c(c1)c1c3n2CCN=C3CCC1	97.6%
O=C(COc1cccc2ccccc12)Nc1nc2ccccc2[nH]1	106%
O=C(OCC(=O)N1CCC(c2ccccc2)=N1)c1ccc([N+](=O)[O-])s1	103% [at 5 µM]
Cc1ccc(C(=O)NNC(=S)NC(=O)c2ccc(Cl)cc2)cc1	91.2% [at 5 µM]
CCCCCOc1ccc(CSC2=NCCN2)cc1[N+](=O)[O-]	93.7%
Cc1cc(Br)ccc1OCCCCN1CCC(C)CC1	80.7%
CCOC(=O)CCNC(=O)c1ccc2nc(C3CCCCC3)oc2c1	103%
CCOc1ccc(/C=N/OCC(=O)Nc2ccc3c(c2)OCO3)cc1	94.3%
O=C(Cn1cc([N+](=O)[O-])nc1[N+](=O)[O-])N1CCN(c2ccccc2)CC1	97.3% [at 5 µM]
O=C(c1ccccc1[N+](=O)[O-])N1N=C(c2ccccc2)CC1(O)C(F)(F)F (stereo not drawn)	101% [at 5 µM]
CC1=NN(C(=O)c2ccc(Cn3nc(C)c(Br)c3C)cc2)C(O)(C(F)(F)F)C1 (stereo not drawn)	80.5%
Cc1ccc(OC(=O)c2ccc(Br)o2)cc1	101%
O=C1NCC(O)=C1C=Nc1ccccc1O	100% [at 5 µM]
COc1cccc(NC(=O)c2ccc(Cn3cc([N+](=O)[O-])cn3)o2)c1	97.7%
CCc1cccc(OCCCn2ccnc2)c1	101% [at 5 µM]
CCOc1ccc(OCC(=O)Nc2ccc(OC)cc2)cc1	96%
Cc1ccc(-c2noc(CCC(=O)Nc3cccc(C#N)c3)n2)cc1	100%
Cn1cccc1/C=C1/C(=O)NC(=S)N(Cc2ccc(F)cc2)C1=O	107%
CCN1/C(=C(\O)c2ccccc2)C(=O)c2ccccc2S1(=O)=O	71%
Cc1cc(NC(=O)c2ccccc2F)n(-c2nc3ccccc3[nH]2)n1	100%
Cc1cc(Nc2ccccc2)n(-c2nc3ccccc3[nH]2)n1	90.5% [at 5 µM]
Cc1ccc(C(=O)N/N=C\c2ccc(-c3ccc(Cl)cc3)o2)cn1	90.8%
CCN1CSC(=S)N(Cc2ccc(OC)cc2)C1	86.2%

SMILES	viability
COc1cc(/C=N/N(C)C)ccc1OC(=O)c1cccs1	108%
Cc1ccn2c(NC3CCCC3)c(-c3ccccn3)nc2c1	107% [at 5 µM]
O=C(CC1CCCCC1)NCc1ccccc1	98.8%
COc1ccc(C(=O)Nc2nnc(-c3ccccc3)o2)cc1OC	90%
O=C(Nc1nnc(-c2ccc(F)cc2)o1)c1cc(Cl)sc1Cl	89.7%
Cc1ccc(C(=O)Nc2nnc(-c3ccncc3)o2)cc1	103%
COc1cccc(C(=O)OCC(=O)Nc2nnc(-c3ccccc3)o2)c1	94%
COc1cccc(-c2nnc(NC(=O)c3cccc(F)c3)o2)c1	91.6% [at 5 µM]
Cc1cccc(C(=O)Nc2nnc(-c3cccnc3)o2)c1	95.1%
O=C(Nc1nnc(-c2ccc(Cl)cc2)o1)c1ccccc1Br	83.9%
COc1cccc(C(=O)Nc2nnc(-c3ccc(F)cc3)o2)c1	80.5%
O=C1c2cccc3c([N+](=O)[O-])ccc(c23)C(=O)N1c1ccc(Cl)cn1	80.3%
Cc1ccc(OCCCCn2ccnc2)c(Cl)c1	98.8%
O=C(CCNc1cccc(Cl)c1)c1ccco1	98.8% [at 5 µM]
CSc1ccccc1NC(=O)c1cc(C(C)C)on1	101%
COc1ccc(/C=C2\COc3ccccc3C2=O)cc1OC	93%
COc1cccc(C(=O)OCC(=O)c2ccc(Br)s2)c1OC	94.5%
CCCCOC(=O)Cn1c(-c2ccccc2)nc2ccccc2c1=O	104%
O=C(Nc1ccc(S(=O)(=O)N2CCOCC2)cc1)c1ccc([N+](=O)[O-])s1	104% [at 5 µM]
O=C(Nc1nnc(-c2ccccc2Cl)o1)c1cccnc1	91.2%
COc1ccc(C(=O)Nc2nnc(C3=COCCO3)o2)cc1	96.1%
O=C(Nc1nnc(-c2ccccc2Cl)o1)c1ccco1	102%
O=C(Nc1nnc(-c2ccc(Cl)cc2)o1)c1cccc(N2C(=O)CCC2=O)c1	96.9%
COc1ccc(-c2nnc(NC(=O)C3=COCCO3)o2)cc1	81.8%

SMILES	viability
O=C(N/N=C/c1cc([N+](=O)[O-])ccc1O)C12CC3CC(CC(C3)C1)C2	82.9%
CCN1CCN(c2ccc(S(=O)(=O)N3CCCCC3)cc2NC(=O)c2ccc([N+](=O)[O-])o2)CC1	91.2% [at 5 µM]
O=C(OCc1cccc(F)c1)c1ccc2c(=O)n3c(nc2c1)CCC3	89.4%
CN(C)CC/C=C1/c2ccc(F)cc2Sc2ccc(Cl)cc21	81.2%
O=[N+]([O-])c1cc(-c2nc(-c3ccncc3)no2)cc([N+](=O)[O-])c1	85.4%
O=c1c2cc(Cl)ccc2oc2nc3n(c(=O)c12)CCCS3	92.4% [at 5 µM]
CC(=O)CC1(OC(C)=O)C(=O)N(C)c2ccccc21 (stereo not drawn)	100%
COc1ccc(/C=N/NC(=O)c2ccncc2)cc1CN1CCOCC1	94.9%
O=C(Oc1cccc2cccnc12)c1cccc(-n2cnnn2)c1	96.3%
O=C(Oc1cccc2cccnc12)c1cccc([N+](=O)[O-])c1	107%
COc1cc(NC(=O)N2CCOCC2)cc(OC)c1	108%
Oc1ccc(F)c2cccnc12	95.5%
COc1cc(OC)cc(OC(=O)c2ccc3c(=O)n4c(nc3c2)CCC4)c1	103%
O=C(CCN1CCOCC1)c1ccc(Cl)cc1	98.5%
O=C(Oc1cccc2cccnc12)c1ccc2c(c1)OCCO2	104% [at 5 µM]
CCc1ccc(N2NC(=O)/C(=C/C=C/c3ccco3)C2=O)cc1	87.6%
Cc1ccccc1OCCCCc1c(C)n[nH]c1C	71.8%
COc1ccc(C(=O)COC(=O)c2ccc(Cl)nc2)c(OC)c1	101%
COc1ccc(N2C(=O)NC(=O)/C(=C/c3ccc([N+](=O)[O-])s3)C2=O)cc1	89.5%
CCc1ccc(Cc2cnc(NC(=O)C3=NCCN3)s2)cc1	82.6%
CCCCNC(=O)Cc1ccc(C)cc1	95.6%
COc1cccc2[nH]c3c(Cl)ncnc3c12	115%
Cc1ccc(C(=O)Oc2cccc(-n3cnnn3)c2)cc1	92.2%
CCOC(=O)C1(CCc2ccccc2)CCN(Cc2ccccn2)CC1	102%

SMILES	viability
O=C(COc1c(Br)cc(Br)c2cccnc12)N1CCCCC1	86.5%
O=C(OCC(=O)N1CCN(c2ccccc2)CC1)c1cnc(Cl)c(Cl)c1	97.9%
Cc1[nH]n2c(=O)c3c(nc2c1-c1ccccc1)CCCC3	74.7%
O=C(Nc1nc2ccccc2[nH]1)c1cccc([N+](=O)[O-])c1	87.5%
Cc1cc(C)n2[nH]c(=O)c(N=Nc3cccc(C(F)(F)F)c3)c2n1	88.9%
CCOC(=O)c1ccc(-c2ccc(C(=O)Nc3cccnc3)o2)cc1	99.3%
Cc1cccc(C)c1NC(=O)COC(=O)CCc1c[nH]c2ccccc12	105% [at 5 µM]
O=C(COc1ccc(-c2ccccc2)cc1)Nc1cccnc1	100%
O=C(COc1ccc(Nc2ccccc2)cc1)OCC(=O)N1CCCCC1	102%
CCn1nnc(NC(=O)c2sc3ccccc3c2Cl)n1	92.3%
O=C(Nc1nccs1)c1sc2ccccc2c1Cl	80.8%
CCCc1ccc(OCc2ccc(C(=O)N/N=C/c3cccnc3)o2)cc1	85.4%
O=C(Nc1ccc(Cl)c(Cl)c1)O/N=C/c1ccncc1	105%
O=C(COc1ccccc1)NNc1nc2ccccc2s1	105%
CC(C)(C)/C(O)=C/c1nc2ccccc2oc1=O	100%
O=C(N/N=C/c1cc([N+](=O)[O-])ccc1O)C1CCCCC1	75.8%
Cc1ccc(-c2ccc(/C=N/NC(=O)CN3CCCC3)o2)cc1Cl	117% [at 5 µM]
Nc1ccc2nc3c(c(Cl)c2c1)CCCC3	86%
Oc1ccccc1/C=N/Nc1nc2ccccc2o1	71.9% [at 5 µM]
CCOC(=O)c1cnc(Nc2nc3ccccc3o2)nc1CSC(=S)N1CCCCC1	99.8% [at 5 µM]
O=C(OCCCOC(=O)c1ccc([N+](=O)[O-])o1)c1ccc([N+](=O)[O-])o1	95.3%
CN1C(=O)/C(=C/c2cccc(Cl)c2)Sc2ccc(C(=O)N3CCCC3)cc21	80.6%
O=C1Nc2cc(C(=O)NCCCN3CCOCC3)ccc2S/C1=C/c1cccc(Cl)c1	74.6%
Cc1ccc2oc(=O)c3cc(C(=O)NCCCN4CCCCCC4)sc3c2c1	97.4%

SMILES	viability
COc1cccc(/C=C2\SC(=S)N(CCC(=O)N3CCCCC3)C2=O)c1	71.2%
Cc1ccc(/C=N/NC(=O)C2COc3ccccc3O2)s1 (stereo not drawn)	77.9%
Cc1ccnc(NC(=O)c2cc3ccccc3o2)c1	78.3%
CC(C)(C)C(=O)/C=C/Nc1ccccc1O	98.5%
O=C(OCC(=O)N1CCN(c2ccccc2)CC1)c1ccc(Cl)cc1[N+](=O)[O-]	93.7%
COc1cc(NCCC(=O)c2cccs2)c(OC)cc1Cl	95.9%
COC(=O)C1=C(N)OC2=C(C(=O)CC(C)(C)C2)C1c1cccnc1 (stereo not drawn)	106%
CCOC(=O)CNC(=O)CNC(=O)c1nn(-c2ccc(OC)c(Cl)c2)c(=O)c2ccccc12	93.9%
Cc1cc(Cl)cc(C)c1OCCCCn1ccnc1	91.2%
CCCCn1c(=O)c(C(=O)Nc2ncccc2C)c(O)c2ccccc21	71.7%
CCn1c(=O)c(C(=O)Nc2ncccc2C)c(O)c2ccccc21	75.3%
Cc1cccnc1NC(=O)c1c(O)c2ccccc2n(C)c1=O	93.5% [at 5 µM]
CCCCCCn1c(=O)c(C(=O)Nc2nnc(C)s2)c(O)c2ccccc21	99.1%
CCCCn1c(=O)c(C(=O)Nc2nnc(C(C)C)s2)c(O)c2ccccc21	106%
C=CCn1c(=O)c(C(=O)Nc2cccnc2)c(O)c2ccccc21	92.8% [at 5 µM]
Cc1cccc(NCc2ccc([N+](=O)[O-])s2)c1	93.2%
c1coc(CNc2nc(N3CCCCC3)nc3ccccc23)c1	93.1% [at 5 µM]
Cc1ccc(NC(=O)COC(=O)C2=COCCO2)c([N+](=O)[O-])c1	106%
Cn1c(NC(=O)c2ccccc2)nc2ccccc21	87.3% [at 5 µM]
COc1ccc2c(c1)sc(=N)n2C	110% [at 5 µM]
Cc1ccc2c(c1)c(C1=c3ccccc3=NC1=O)c(O)n2C	85.1%
COc1ccc(COc2cccc(C=O)c2)cc1	96%
